# FadD28 FP inh: inhibitors of FadD28 bisubstrate probe binding, primary screen, biochemical, fluorescence polarization, single point | Mycobacterium tuberculosis FadD28 fatty-acid-AMP ligase | inhibition, % at 12.5 µM | hit rate 0.22% among 360,000 | AID 588549, 2011; in the data active = inhibition above about 8.5%, passing the limit was not always enough
# Mtb betalactam: beta-lactam sensitization of Mtb H37Rv, H37Rv; AID 434955, 2010; inhibition, % at 25 µM; M. tuberculosis H37Rv growth with meropenem, percent inhibition; hit rate 0.27% among 330,000;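 also: growth measured after seven days incubation then overnight dye step; 0% = bacteria only wells and 100% = bacteria with antibiotic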
# GDH-TPI counter-1: GDH-TPI coupling enzyme inhibitors, primary screen, artefact control for M. tuberculosis FBA inhibitor project, biochemical, absorbance, full deck; GDH-TPI coupled enzyme counterscreen, NADH absorbance; inhibition, % at 4.8 µM; hit rate 1.2% among 360,000; in the data active = inhibition above about 30%;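 also: 0% = DMSO wells and 100% = wells lacking the enzyme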
# Mtb FBA inh: Mtb FBA enzyme inhibitors, primary screen, biochemical, fluorescence, strain H37Rv; hit rate 2.3% among 360,000; purified M. tuberculosis FBA, fluorescence read-out; inhibition, % at 1 µM; in the data active = inhibition above about 27%;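 also: 0% = vehicle and 100% = reference inhibitor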
# Rv3671c protease: Rv3671c serine protease inhibitors, primary screen, biochemical, fluorescence polarization, M. tuberculosis H37Rv. P9WHR9. inhibition, % at 5.96 µM. hit rate 0.048% among 320,000; in the data active = inhibition above about 38%;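 also: extracellular domain of Rv3671c used as enzyme; 0% = enzyme with DMSO and 100% = no enzyme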
# Target sequence (P9WHR9 whole entry, looked up, the tested form may be a part): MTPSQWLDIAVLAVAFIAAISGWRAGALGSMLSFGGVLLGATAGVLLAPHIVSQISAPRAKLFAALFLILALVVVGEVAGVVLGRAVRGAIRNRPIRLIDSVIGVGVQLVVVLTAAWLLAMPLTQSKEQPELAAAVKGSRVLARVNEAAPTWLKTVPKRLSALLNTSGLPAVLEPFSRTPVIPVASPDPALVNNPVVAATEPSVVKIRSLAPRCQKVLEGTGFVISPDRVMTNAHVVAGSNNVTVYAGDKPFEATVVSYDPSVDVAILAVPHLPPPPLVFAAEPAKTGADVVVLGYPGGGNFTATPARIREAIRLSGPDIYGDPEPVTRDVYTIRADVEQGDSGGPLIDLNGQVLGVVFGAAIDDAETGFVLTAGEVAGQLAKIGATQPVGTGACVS
# UGM FP inh: M. tuberculosis UGM enzyme inhibitors, primary screen, biochemical, fluorescence polarization, single point | UDP-galactopyranose mutase (Mycobacterium tuberculosis (strain ATCC 25618 / H37Rv)), … | purified UGM, fluorescence polarization probe displacement | inhibition, % at 10 µM | hit rate 0.06% among 320,000 | AID 504406, 2011; in the data active = inhibition above about 10%, passing the limit was not always enough
# Mtb FBA confirm: M. tuberculosis aldolase blockers, biochemical, fluorescence, strain H37Rv, confirmation; shares compounds with Mtb FBA inh; hit rate 78% among 5,600; purified M. tuberculosis FBA, fluorescence read-out; inhibition, % at 1 µM; in the data active = inhibition above about 27%;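 also: 0% = vehicle wells and 100% = reference inhibitor wells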
# GDH-TPI counter-2: GDH-TPI coupling enzyme inhibitors, artefact control for M. tuberculosis FBA inhibitor project, biochemical, fluorescence, high throughput; GDH-TPI coupled enzyme counterscreen; AID 652141, 2013; hit rate 81% among 5,600; shares compounds with Mtb FBA inh; inhibition, % at 1 µM; in the data active = inhibition above about 10%
# GDH-TPI DR: GDH-TPI coupling enzyme inhibitors, dose response, artefact control for M. tuberculosis FBA inhibitor project, biochemical, fluorescence, IC50 | shares compounds with Mtb FBA inh | GDH-TPI coupled enzyme assay, artifact counterscreen | IC50, µM | hit rate 79% among 170 | AID 652145, 2013
# An asterisk follows results filed as active; · = no result given; + = active, no number. Compounds with a hit are over-represented: about 3.7% of the library has one in this group of screens. Unless noted, no rule for the calls is given here.
SMILES,FadD28 FP inh,Mtb betalactam,GDH-TPI counter-1,Mtb FBA inh,Rv3671c protease,UGM FP inh,Mtb FBA confirm,GDH-TPI counter-2,others
O=C(O)c1cccc([N+](=O)[O-])c1C(=O)Nc1cccc2ccccc12,1,2,8,48*,-15,0,116*,99*,
CC(=O)NN1C(=O)c2ccccc2NC1c1ccco1 (stereo unspecified),-1,-1,-2,32*,3,0,39*,23*,
S=C(c1ccc(-c2ccc(Br)cc2)o1)N1CCCCC1,-3,99,0,59*,2,0,7,-2,
CN(C(=O)CSc1nc(N)c2c3c(sc2n1)CSC(C)(C)C3)c1ccccc1,-1,70,3,31*,-19,1,61*,49*,
Cc1ccc2nc(-c3cccc(N)c3)oc2c1,1,99,13,93*,5,4,14,0,GDH-TPI DR=0.95*
CC1(C2CC(=O)c3c(O)ccc(O)c3C2)OCCO1 (stereo unspecified),0,·,8,1,·,·,·,·,
O=C(CNC(=O)c1cccc(Br)c1)N/N=C/c1ccc2c(c1)OCO2,-1,2,11,33*,5,1,141*,106*,
Cc1cc(NC(=O)CSc2nc(-c3cccs3)cc(C(F)(F)F)n2)no1,-1,3,16,1,9,-1,·,·,
Nc1cccc(-c2cn3cccnc3n2)c1,0,-8,7,6,6,2,·,·,
COc1ccc(CCn2c(N)c(C#N)c3nc4ccccc4nc32)cc1OC,0,-1,10,16,-66,0,·,·,
CCC(C)(C)C1CCC2(CC1)NC(=O)N(CC(=O)N(C)Cc1ccc(OC(F)F)cc1)C2=O (stereo unspecified),-3,1,-10,-1,5,3,·,·,
O=C(CSc1nnnn1-c1cccc(F)c1)NC1CC1,-1,-6,14,4,-8,0,·,·,
CC1CCN(C(=O)COc2ccc3ccccc3c2Br)CC1,0,79,0,1,6,5,·,·,
O=c1c2c(nc3cc(-c4ccccc4)[nH]n13)CCC2,-1,16,6,44*,1,-3,111*,98*,
Cc1cc(NC(=O)CSc2nnc(-c3ccccc3)n2Cc2ccco2)no1,-2,5,6,-6,-11,0,·,·,
Clc1ccc(C[n+]2c(-c3ccccc3)cc(-c3ccccc3)cc2-c2ccccc2)cc1,-4,100,15,38*,-2,2,22,13*,
O=C(Nc1ccccc1)C1Cc2c(-c3ccc4c(c3)OCO4)ccnc2O1 (stereo unspecified),-4,·,7,46*,·,·,143*,146*,
O=C(N/N=C/c1cccc(C(F)(F)F)c1)c1cc2c(s1)-c1ccccc1CC2,-3,40,6,6,-5,-2,·,·,
Cn1c(-c2ccc(CN3CCCCC3)o2)nc2ccccc21,-3,0,4,33*,-2,-4,20,12*,
COC(=O)c1c(-c2ccc(OC)cc2)sc2cc3c(cc12)OCO3,-4,6,8,32*,-2,1,72*,77*,
Nc1nonc1C(=O)N/N=C/c1cc(Br)ccc1O,·,3,·,·,12,1,·,·,
C=CCn1c(SCC(=O)NC2CCCCC2)nnc1-c1sc(N)nc1C,0,-9,10,30*,6,-1,114*,96*,
O=C(NCc1ccco1)c1ccc2c(c1)N(Cc1ccccc1)CCS2,0,-2,21,51*,3,-2,115*,82*,
COCCCNC(=O)c1ccc2nc3ccccc3c(=O)n2c1,-1,-16,13,66*,-3,2,121*,106*,
Cc1ccc2c(CN3CCN(CCO)CC3)cc(=O)oc2c1C,0,-5,2,-1,-4,1,·,·,
SMILES,FadD28 FP inh,Mtb betalactam,GDH-TPI counter-1,Mtb FBA inh,Rv3671c protease,UGM FP inh,Mtb FBA confirm,GDH-TPI counter-2,others
Cc1cc(OCC(=O)NC2CCS(=O)(=O)C2)c2c3c(c(=O)oc2c1)CCC3 (stereo unspecified),0,-2,3,23,-4,3,·,·,
Cc1cccn2c(=O)c3cc(C(=O)NC4CCCCC4)c(=N)n(CCN4CCOCC4)c3nc12,-1,-8,1,67*,-4,3,43*,41*,
COc1ccc2c(COC(=O)CCS(=O)(=O)c3ccc(C)cc3)cc(=O)oc2c1,-1,1,9,107*,2,1,30*,26*,
CN(CC(=O)Nc1ccc(F)c(F)c1F)C(=O)C1(c2ccccc2)CC1,-2,·,4,-2,·,·,·,·,
Cc1noc(C)c1NC(=O)N(C)C[C@H]1OCc2cnnn2CCCC(=O)N([C@@H](C)CO)C[C@H]1C,-1,·,7,4,·,·,·,·,
O=C(Nc1ccc2c(c1)OCO2)C1Cc2c(-c3ccc4c(c3)OCO4)ccnc2O1 (stereo unspecified),-4,·,-6,36*,·,·,77*,61*,
O=C(COC(=O)COc1ccccc1F)Nc1ccc2c(c1)OCO2,-1,3,4,2,0,2,·,·,
Cn1c(-c2ccc(N)cc2)nc2ccccc21,-2,-7,-4,88*,9,0,+,+,
COc1ccc2[nH]c(C(=O)Nc3ncc(C)cc3Br)cc2c1,-3,-8,-3,6,1,0,·,·,
CCN(C(=O)c1ccc(N2CC3CC(C2)c2cccc(=O)n2C3)c(NC(=O)c2ccncc2)c1)c1cccc(C)c1 (stereo unspecified),-3,-2,5,1,-9,-3,·,·,
C/C(=N\NC(=S)Nc1cccc(C)c1)c1cc2ccccc2o1,-3,50,22,2,-5,2,·,·,
Cn1c(=O)c2cc(NC(=O)CCc3ccc(O)cc3)ccc2n1Cc1cccc(C(F)(F)F)c1,1,·,7,101*,·,·,7,-7,
